Bioassay records (PubChem)
Compounds with a hit are over-represented: about 3.3% of the library has one in this group of screens.
CASP6 VEID inh – blocks human caspase-6 cleavage activity | P55212 | purified caspase-6, Z-VEID-R110 cleavage fluorescence | inhibition, % at 12.5 µM | 0.53% of 350,000 active;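 active = mean inhibition across replicates at least about 35%, with every replicate also reaching that limit, limit read from the data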;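 also: 0% = median of neutral control wells and 100% = no fluorescence left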
GSIS activator – primary screen for activators of insulin secretion dependent on glucose, INS-1E cells, GLuc reporter luminescence. 0.61% of 370,000 active. activation, % at 16.6 µM. AID 743287. INS-1E GLuc reporter insulin secretion, 2-3 h;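 active = lowest replicate activation of at least 40%, so every replicate reaches that level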;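 also: 0% = median of neutral control wells and 100% = median of IBMX positive control wells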
ERAP1 inh – blocks human ERAP1 aminopeptidase activity; recombinant ERAP1, Leu-AMC fluorescence, 60 min; inhibition, % at 10.7 µM; 0.15% of 340,000 active; AID 652197;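 active = mean replicate inhibition of at least 30%, or all replicates individually reaching that 30% level; inactive = mean below 30% and not every replicate reaching it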;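 also: 0% = neutral control wells and 100% = L-leucinethiol positive control wells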
SIRT5 inh – blocks human SIRT5 desuccinylation of peptide; Q9NXA8; Purified SirT5, succinyl-peptide AMC, trypsin-coupled fluorescence; inhibition, % at 15 µM; 1.1% of 330,000 active; AID 652115; in the data active = inhibition above about 15%
Target sequence (Q9NXA8 whole entry, looked up): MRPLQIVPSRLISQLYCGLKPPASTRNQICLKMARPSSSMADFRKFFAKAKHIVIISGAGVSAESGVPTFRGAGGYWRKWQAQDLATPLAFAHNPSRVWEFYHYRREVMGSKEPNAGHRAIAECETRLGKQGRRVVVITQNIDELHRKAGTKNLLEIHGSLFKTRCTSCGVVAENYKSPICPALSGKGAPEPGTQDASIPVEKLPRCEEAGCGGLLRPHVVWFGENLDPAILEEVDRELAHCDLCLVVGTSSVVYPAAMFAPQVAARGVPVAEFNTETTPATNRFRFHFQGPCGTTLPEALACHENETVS
FGF22 binding – binders of recombinant human FGF22 by thermal shift; Q9HCT0; SYPRO orange fluorescence; percent of sucrose octasulfate shift, DMSO zero; activity (Tm shift, normalised), % at 9.99 µM; 1.5% of 340,000 active;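 active = mean Tm shift, scaled 0 neutral to 100 positive control, at about 1.3% or above, every replicate too, limit read from the data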
Target sequence (Q9HCT0 whole entry, looked up): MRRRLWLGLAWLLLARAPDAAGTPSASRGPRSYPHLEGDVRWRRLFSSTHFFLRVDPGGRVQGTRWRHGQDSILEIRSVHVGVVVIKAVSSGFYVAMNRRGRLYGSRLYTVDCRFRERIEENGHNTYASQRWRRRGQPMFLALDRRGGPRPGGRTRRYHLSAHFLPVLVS
Active calls of the source: *.

For C/C=C/c1ccc([C@H]2[C@@H](CO)N(Cc3ccccc3)[C@H]2CNC(=O)C2CC2)cc1 the results were GSIS activator 0.
Screening O=C1CS/C(=N\N=C\c2ccco2)N1c1ccccc1 returned CASP6 VEID inh 57*, GSIS activator 1, SIRT5 inh -5 and FGF22 binding 0.
CCc1cc(-c2n[nH]c(C)c2-c2nc3ccccc3n2C)c(O)cc1O was read as CASP6 VEID inh -1, GSIS activator 5, ERAP1 inh 6, SIRT5 inh -2 and FGF22 binding 0.
Screening Cc1ccc([C@@H]2CC=C(C(=O)O)[C@H](c3ccc(C(C)(C)C)cc3)N2S(=O)(=O)c2ccc(C)cc2)cc1 returned CASP6 VEID inh 46*, GSIS activator -24, ERAP1 inh 1, SIRT5 inh 7 and FGF22 binding 0.
Screening N#CC1CC(c2ccc([N+](=O)[O-])cc2)=NN1c1ccc([N+](=O)[O-])cc1 (configuration not stated) returned CASP6 VEID inh -6, GSIS activator 35, ERAP1 inh 1, SIRT5 inh 0 and FGF22 binding 44*.
For CC(C)(C)OC(=O)N1CCC(NC(=O)c2[nH]cnc2C(=O)Nc2ccccc2F)CC1 the results were CASP6 VEID inh -2, GSIS activator -20, ERAP1 inh 0 and FGF22 binding 43*.
For COC(=O)CSc1nnc(-c2ccc3c(c2)OCO3)n1C the results were GSIS activator 27.
Screening CCC1(c2ccc(F)cc2)NC(=O)N(CC(=O)Nc2cccc(S(=O)(=O)N3CCCC3)c2)C1=O (configuration not stated) returned CASP6 VEID inh 0, GSIS activator -15, ERAP1 inh 0, SIRT5 inh -2 and FGF22 binding 0.
For CC(C)Cc1nc2oc3c(NCc4cccnc4)ncnc3c2c2c1CCC2 the results were CASP6 VEID inh -4, GSIS activator 75*, ERAP1 inh -1 and SIRT5 inh 10.
Screening C[C@@H]1CN([C@@H](C)CO)S(=O)(=O)c2ccc(-c3cccc(C#N)c3)cc2O[C@@H]1CN(C)CC1CC1 returned CASP6 VEID inh -3, GSIS activator 4, ERAP1 inh 8, SIRT5 inh 2 and FGF22 binding 0.
Screening O=C(NC1CCS(=O)(=O)C1)c1cccc(Br)c1 (configuration not stated) returned CASP6 VEID inh -1, GSIS activator 8, ERAP1 inh 1, SIRT5 inh 17* and FGF22 binding 0.
Screening O=C(COC(=O)Cc1ccc(S(=O)(=O)N2CCOCC2)s1)Nc1ccc(F)cc1F returned CASP6 VEID inh 43*, ERAP1 inh -3, SIRT5 inh 1 and FGF22 binding 0.
Screening CC1CCCC(NC(=O)COC(=O)CCC(=O)c2ccc(F)cc2)C1C (configuration not stated) returned CASP6 VEID inh -2, ERAP1 inh 3 and FGF22 binding 44*.
`COc1ccc(S(=O)(=O)Nc2ccc3c(c2)C(=O)N([C@@H](C)CO)C[C@H](C)[C@@H](CN(C)C(=O)Nc2ccc(F)cc2)OCCCC[C@H](C)O3)cc1` gave CASP6 VEID inh 1, GSIS activator 2, ERAP1 inh -2, SIRT5 inh 16* and FGF22 binding 0.
Screening CC1CCCC(NC(=O)COC(=O)c2ccccc2[N+](=O)[O-])C1C (configuration not stated) returned CASP6 VEID inh 0, ERAP1 inh 9, SIRT5 inh -1 and FGF22 binding 44*.
`Cc1noc(C)c1S(=O)(=O)N(C)C[C@@H]1OCCCC[C@@H](C)Oc2ccc(NC(=O)CCCN(C)C)cc2C(=O)N([C@@H](C)CO)C[C@H]1C` gave CASP6 VEID inh 3, GSIS activator 36, ERAP1 inh 0, SIRT5 inh -6 and FGF22 binding 0.
Screening CCC(=O)N1[C@H](CO)[C@@H](c2ccc(-c3ccccc3)cc2)[C@@H]1CNC(=O)COC returned GSIS activator 5.
`O=c1cc(O)c2ccc(O)cc2o1` gave CASP6 VEID inh 0, GSIS activator -12, ERAP1 inh 0, SIRT5 inh 1 and FGF22 binding 0.
`O=C(O)C1C(c2ccccc2)=C1c1ccc(Br)cc1` (configuration not stated) gave CASP6 VEID inh 1, ERAP1 inh 5 and FGF22 binding 43*.
Screening C=CCn1c(-c2csc(-c3ccc(OC)c(OC)c3)n2)n[nH]c1=S returned CASP6 VEID inh -1, GSIS activator 83*, ERAP1 inh -3, SIRT5 inh -2 and FGF22 binding 0.
For CN(C)/C=N/c1c(C#N)cnn1-c1ccccc1 the results were CASP6 VEID inh -2, GSIS activator 14, ERAP1 inh -2, SIRT5 inh -5 and FGF22 binding 0.
Screening CC(C)[C@H](NC(=O)c1ccco1)C(=O)OCC(=O)N(C)c1ccccc1 returned CASP6 VEID inh -2, GSIS activator -16, ERAP1 inh 0, SIRT5 inh -4 and FGF22 binding 0.
CN1CCN(c2ccccc2NC(=O)c2cccc([N+](=O)[O-])c2)CC1 was read as CASP6 VEID inh -8, ERAP1 inh -1, SIRT5 inh 0 and FGF22 binding 44*.
For OCCC1CN(Cc2cccn2-c2ccccn2)CCN1C1CCCCC1 (configuration not stated) the results were CASP6 VEID inh -9, GSIS activator -9, ERAP1 inh 2, SIRT5 inh -3 and FGF22 binding 44*.
Screening C[C@@H]1CN([C@@H](C)CO)C(=O)c2cc(NS(=O)(=O)c3ccc(Cl)cc3)ccc2O[C@@H](C)CCCCO[C@H]1CN(C)S(=O)(=O)c1cn(C)cn1 returned CASP6 VEID inh 1, GSIS activator -9, ERAP1 inh -3, SIRT5 inh -2 and FGF22 binding 1.4*.
Cc1sc2ncnc(SCC(=O)Nc3ncccc3O)c2c1C was read as CASP6 VEID inh 43*, GSIS activator 6, ERAP1 inh 5, SIRT5 inh 2 and FGF22 binding 0.
Screening O=C(Nc1cccc(O)c1)c1cnn2cccnc12 returned CASP6 VEID inh 8, GSIS activator 10, ERAP1 inh 1, SIRT5 inh -1 and FGF22 binding 0.
`CC(C)N(C(=O)[C@H]1C[C@H](CC(=O)NC(C)(C)C)C(=O)N2CCc3c([nH]c4cc(-c5ccco5)ccc34)[C@]12C)C(C)C` gave CASP6 VEID inh 2, GSIS activator -1, ERAP1 inh -3, SIRT5 inh 27* and FGF22 binding 0.
CCCNC(=O)Nc1ccc2c(c1)OC[C@H](C)N(CC1CCCC1)C[C@H](C)[C@@H](OC)CN(C)C2=O was read as CASP6 VEID inh -3, ERAP1 inh 1, SIRT5 inh 4 and FGF22 binding 0.
